Substitutions are numbered along the chain they refer to. The full ranking holds about 5,800 sequences; the median of “enrichment r” is about 0.68, and the highest 2% start at about 11. Shown is part of a subset that was picked to be rich in the highest values.
T1: UNK ZnF1-6 (called full-length) (human, UniProt Q9C0B0 30-357)
T1 sequence: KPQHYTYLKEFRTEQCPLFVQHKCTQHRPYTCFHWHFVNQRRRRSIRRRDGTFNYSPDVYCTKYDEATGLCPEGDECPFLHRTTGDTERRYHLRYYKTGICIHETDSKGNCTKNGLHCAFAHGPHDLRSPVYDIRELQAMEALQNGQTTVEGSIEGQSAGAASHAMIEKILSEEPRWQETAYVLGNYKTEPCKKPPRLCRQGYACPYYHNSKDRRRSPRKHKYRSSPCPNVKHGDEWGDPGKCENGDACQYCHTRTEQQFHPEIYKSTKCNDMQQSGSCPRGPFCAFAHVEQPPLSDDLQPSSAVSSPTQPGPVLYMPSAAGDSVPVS

B1: chr10:87814449:87814585:-|CDS|ENSG00000138138|unk|FALSE|bound_elsewhere (ssRNA)
RNA: GGGAGUUCUACAGUCCGACGAUCUUUAAUUUUCCGUUUGACAAUAUUUGGUGCAGUGACAUACUUUACUAUCAAAUGGAUGGUAGAUGCAAUUGAUCCAACCAGAAAGCAAAAAGUAGAAGCUCAGAAACAGGUAUGAUUGAACAACAGAGGAUUGAGCAUCA
B2: ENSG00000104805:stop:overlap|stop_codon|ENSG00000104805|stop_codon|NA|stop_codon (ssRNA)
RNA: GGGAGUUCUACAGUCCGACGAUCAGUUGAAGGAGGUGUGGGAGGAGCUGGAUGGACUGGACCCCAACAGCAUCCCAAAGUGCUAGGAUUACAGGCGUGAGUCACUGCGCCCGGCCUCGAAAGCCCUUUCUCUAUGGUGGAUCACAACAGAGGAUUGAGCAUCA
B3: chr2:45599705:45599806:-|CDS|ENSG00000068784|msi1|total|mutant (ssRNA)
RNA: GGGAGUUCUACAGUCCGACGAUCCUCAUAUGUUCUCUUUGUGGUUUGACCGAACCGCUCUGUGGCUAUUGCUGAUACUGCUUCCGAAGACAGAAAAAAUAAAUUGGAUACUGUACAGACUCUGAAAACAGCCAAGACAAAACACAACAGAGGAUUGAGCAUCA
B4: chr1:93365539:93365640:+|3pUTR|ENSG00000117505|unk|FALSE|unique (ssRNA)
RNA: GGGAGUUCUACAGUCCGACGAUCAGGAGGCAAAAUUGCACCCUGUUGAAAACCACCACCUUAGAUCAUCUAGGUUUUACUUUUAGGAUAAGACACUUGAGGGAAAGGCUGUGAAACUGAACCUCUGUUAGAAGCAACACACAGCAACAGAGGAUUGAGCAUCA
B5: chr2:171983412:171983537:+|3pUTR|ENSG00000128708|unk|total|mutant (ssRNA)
RNA: GGGAGUUCUACAGUCCGACGAUCUGAUGACUUUAAUUUUAAAAUCUUGUGACAUUUUGCUUAUACUAAAAGUUAUCUAUCUUCCGUUGAAUAUUUUCUUUUGGAGAGAUUGUAUAUUUUAAAAUACUGUUCCGAGUUUAUGAGCAACAGAGGAUUGAGCAUCA
B6: chr19:41330322:41331077:-|three_prime_utr|ENSG00000105329|control|control|control (ssRNA)
RNA: GGGAGUUCUACAGUCCGACGAUCGUCUGCACUAUUCCUUUGCCCGGCAUCAAGGCACAGGGGACCAGUGGGGAACACUACUGUAGUUAGAUCUAUUUAUUGAGCACCUUGGGCACUGUUGAAGUGCCUUACAUUAAUGAACUCCAACAGAGGAUUGAGCAUCA
B7: chr12:88196262:88196297:+|3pUTR|ENSG00000139324|msi1_unk|FALSE|overlapping (ssRNA)
RNA: GGGAGUUCUACAGUCCGACGAUCUGUAUACUUGUUUUUAACUUUAAAUGUAAUUUUUAAUCAGGUAAAGUUUGACACAUGUAUAGCUACAUACACACAUUUUUAAUGGUGCUCAUAUAUACUGUAUUUUUUGUUGUUUAGUUUCAACAGAGGAUUGAGCAUCA
B8: chr5:136976780:136976881:-|3pUTR|ENSG00000152377|msi1|FALSE|unique (ssRNA)
RNA: GGGAGUUCUACAGUCCGACGAUCCUUAAAUUAGCAUGUUCCAAUCCAGUCGGCAUUGCCUGAAUACAGUAGCAUCAUACCUAUAGUUGGUCUUAGAUAAGAAAUGAACUACUUGAUAUAGCAAAGUCCUUUGGCUUCGUAAAUCAACAGAGGAUUGAGCAUCA
B9: chr20:59325757:59325866:+|3pUTR|ENSG00000124205|unk|FALSE|unique (ssRNA)
RNA: GGGAGUUCUACAGUCCGACGAUCUUAUGUGGAUCUGUUCAAAGUAGUCACUGUAUAUACGUAUAGAGAGGUAGAUAGGUAGGUAGAUUUUAAAUUGCAUUCUGAAUACAAACUCAUACUCCUUAGAGCUUGAAUUACAUUUUUCAACAGAGGAUUGAGCAUCA
B10: chr12:50748518:50748596:+|3pUTR|ENSG00000066084|msi1_unk|FALSE|overlapping (ssRNA)
RNA: GGGAGUUCUACAGUCCGACGAUCUCAAAUUCAAACUACAGUACUGUGUAAUUAUGUAUAAAGUUUUUUUAUUUAUUUGAAGUUAGACUAGAUAUACGUUUUUAAAUUUAACAUCUGGCUGGACAGUGUUCUAUUAACUCAUUGCAACAGAGGAUUGAGCAUCA
B11: chr6:105100707:105100870:-|3pUTR|ENSG00000112276|msi1|total|mutant (ssRNA)
RNA: GGGAGUUCUACAGUCCGACGAUCUGAGAUAUAUAUUUUCACAGUCUUUUCCCGAUAUAUUAUUGUUUUAACUUAACAAAUCUCCGCAAUCUCUCAAUGCCUUUUCACUUAUUUUUUUCCAAGUUAUGAUUCUUUUUCCUCACACAACAGAGGAUUGAGCAUCA
B12: chr9:5123879:5124511:-|three_prime_utr|ENSG00000120210|control|control|control (ssRNA)
RNA: GGGAGUUCUACAGUCCGACGAUCCUGGUAAAUUGGAUUGCCAUAUGCAGAAGAAUGAAACUGGACCCAUAUUUAUCACCAUAUAGAAAAAUUAACUCGAUCGAUUACAGACUUAAAUGUAAGAUCUGAAACUAGAAAAAUACUCAACAGAGGAUUGAGCAUCA
B13: chr3:168010103:168010202:-|3pUTR|ENSG00000173905|msi1_unk|total|mutant (ssRNA)
RNA: GGGAGUUCUACAGUCCGACGAUCGCUCAAACAUAAAUCUGCCUACUGAACUCCCGGAUAUUUAAUUACAAAAAUUAAGAACUCCGACUUUUUUAAAACUUUUGUAUCCGAAAUGCGCAUACAUUUAUAUGAAUAUAUUUUGAUCAACAGAGGAUUGAGCAUCA
B14: chr11:118396625:118396726:+|3pUTR|ENSG00000110344|msi1|FALSE|bound_elsewhere (ssRNA)
RNA: GGGAGUUCUACAGUCCGACGAUCAACUUGACAAUGCUCCCCUGGCUUGCAGGAAAUUAUACUUAUUAUAGCAUCACCAAGUUUAGAAAUCAUCACUAAUUUUCACCCUCUGUUGUCUCUUCAUAUUCUUCUUCCUUUUCCUAACAACAGAGGAUUGAGCAUCA
B15: chr5:24509697:24509799:-|CDS|ENSG00000040731|unk|FALSE|unique (ssRNA)
RNA: GGGAGUUCUACAGUCCGACGAUCACUCGACUAUGAGAGCCGAAGACUUUAUACUCUGAAAGUCGAAGCAGAAAACACCCAUGUAGAUCCCCGUUUUUAUUACCUAGGACCAUUUAAAGAUACUACCAUAGUGAAAAUCUCUAUCAACAGAGGAUUGAGCAUCA
B16: chr8:103442975:103443076:+|3pUTR|ENSG00000164934|msi1|FALSE|bound_elsewhere (ssRNA)
RNA: GGGAGUUCUACAGUCCGACGAUCGGACUAGAUUAAUUGCAAACAUUUUAGUUAUAUGUGUAGAGCUUUAUUGUUACUCCUUUUAGCUACCCUGAAAAAUGAUCCUUAAAGGUGGCCUAGUUGGUAAGACUGUUUUAUCCUUAACAACAGAGGAUUGAGCAUCA
B17: chr6:105100707:105100870:-|3pUTR|ENSG00000112276|msi1|FALSE|unique (ssRNA)
RNA: B11 RNA with C51U, C52A, C83U, C84A
B18: chr12:48342538:48342639:-|3pUTR|ENSG00000167528|unk|FALSE|unique (ssRNA)
RNA: GGGAGUUCUACAGUCCGACGAUCUUGUUAAACAUUUUGAGUAUCACUCUUGCAUACUGUUACUAUUAUAUUUUCUCUAUAUAUAGACAGAAAGGCCAUUUUAGAAUAUUAAAGGCUCUGAAAAUUUCUGCAGUAGACCCAACUCAACAGAGGAUUGAGCAUCA
B19: chr3:64018827:64018930:-|CDS|ENSG00000163636|unk|FALSE|unique (ssRNA)
RNA: GGGAGUUCUACAGUCCGACGAUCUGAACUCAUGGAUUAUAAAACAUUUGUGACUUAUACUGUCUAUGUCAGUAUGAUUGCCUUAGAAAGACCAGAUCUCAGGGAAAAGGUAAUGACCAAACUUUAAUACUCAAAUUUAAAGACCAACAGAGGAUUGAGCAUCA
B20: chr3:168010103:168010202:-|3pUTR|ENSG00000173905|msi1_unk|FALSE|overlapping (ssRNA)
RNA: B13 RNA with C53U, C54A, C83U, C84A, C107U, C108A
B21: chr6:43570573:43570674:-|CDS|ENSG00000124571|unk|FALSE|unique (ssRNA)
RNA: GGGAGUUCUACAGUCCGACGAUCGGUGUAGGAAACACAGACAGAAUUGGUGAUGUUUAUCCUUUUGCGACUGGCAGAGGAUGUAGUGACUUUUCAGACACUUCCCCCUCAAAGAAGAAGGGACAUCCAGCAAACAUUAACCCACAACAGAGGAUUGAGCAUCA
B22: chr11:73394502:73394603:+|CDS|ENSG00000054967|msi1|total|mutant (ssRNA)
RNA: GGGAGUUCUACAGUCCGACGAUCCACCAUCUCCACACCGUGCAGGGCCUGGCCUCGCUCUCUGGCCCCUGCUGCUCCCGCUGCCGCCAGAAGAAGUGGCCCGAGGUGCUGCUGUCCCCUGAGGCUGCCGCCGCCACUACUCCUCAACAGAGGAUUGAGCAUCA

The binders below were run against T1, UNK ZnF1-6 (called full-length) (assay: nsRBNS (natural sequence RNA bind-n-seq); RBNS binding buffer (assumed for nsRBNS): 25 mM Tris pH 7.5, 150 mM KCl, 3 mM MgCl2, 0.01% Triton X-100, 500 ug/ml BSA, 20 U/ml SUPERase-In, 4 C; UNK is unkempt and MSI1 is Musashi-1; names of the RNAs are library labels; protein concentration not given here; high values mean tight binding).

Row | Binder | binding signal [enrichment R]
1 | B1 | 0.395
2 | B2 | 0.682
3 | B3 | 0.362
4 | B4 | 5.47
5 | B5 | 0.599
6 | B6 | 2.74
7 | B7 | 3.56
8 | B8 | 8.89
9 | B9 | 20.3
10 | B10 | 6.56
11 | B11 | 3.08
12 | B12 | 21.7
13 | B13 | 3.17
14 | B14 | 4.24
15 | B15 | 1.94
16 | B16 | 6.96
17 | B17 | 18.7
18 | B18 | 3.54
19 | B19 | 0.48
20 | B20 | 12.6
21 | B21 | 0.529
22 | B22 | 0.888
